According to PubChem BioAssay (Tox21):
“And” between values parts separate entries of the source, which are not always exact repeats. Identical values can stand only once. Results filed as inconclusive are left out. Entries that show only a call come without a potency. A structure can be active in one record and inactive in another. The source made the active and inactive calls. Unless noted, calls follow the shape of the dose curve; as a rule, active = well fitted curve in the direction sought with a large enough effect in the repeat runs; inconclusive = weak or mixed curves; inactive = no such curve, though single readings can be large; an effect the other way counts as inactive or inconclusive.

Legend:
[1] = A CellTox Green Cytotoxicity Assay to monitor cytotoxicity in HepG2 cells - 0 hour (AID 1224882); also: nearly all actives have a fitted effect of over 35% in size; also: potency is read from the fitted curve at half-maximal effect
In short: (§1)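 First, HepG2 cells (600/well) mixed with reagent were plated; second, after 5 h at 37 C they received compounds via pintool; third, fluorescence was measured at 0 h through 40 h at 8 h intervals.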

[2] = A CellTox Green Cytotoxicity Assay to monitor cytotoxicity in HepG2 cells - 32 hour (AID 1224883); also: nearly all actives have a fitted effect of over 50% in size; also: potency is read from the fitted curve at half-maximal effect
In short: as §1

[3] = A CellTox Green Cytotoxicity Assay to monitor cytotoxicity in HEK293 cells - 8 hour (AID 1224884); also: nearly all actives have a fitted effect of over 35% in size; also: potency is read from the fitted curve at half-maximal effect
In short: (§2)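 Dead-cell fluorescence measured kinetically: asymmetric cyanine dye, HEK293, 600 cells/well, 5 h settle, 23 nL cpd/DMSO, 37 C, reads 0–40 h every 8 h.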

[4] = qHTS RealTime-Glo MT Cell Viability Assay in HepG2 cells - 16 hour (AID 1224885); also: nearly all actives have a fitted effect of over 50% in size
In short: (§3)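 Viability was tracked continuously by NanoLuc luminescence from prosubstrate reduced by living HepG2 cells, at successive time points over 40 h of compound exposure. Cells with reagent were preincubated 5 h at 37 °C before compound addition.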

[5] = qHTS RealTime-Glo MT Cell Viability Assay in HEK293 cells - 24 hour (AID 1224886); also: nearly all actives have a fitted effect of over 50% in size; also: potency is read from the fitted curve at half-maximal effect
In short: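 Viability tracked continuously by luminescence as live cells reduce a prosubstrate for NanoLuc; HEK293 cells preincubated 5 h, compound-treated at 37 C, and read at 0, 8, 16, 24, 32 and 40 h.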

[6] = A CellTox Green Cytotoxicity Assay to monitor cytotoxicity in HEK293 cells - 16 hour (AID 1224888); also: nearly all actives have a fitted effect of over 35% in size
In short: as §2

[7] = qHTS RealTime-Glo MT Cell Viability Assay in HepG2 cells - 0 hour (AID 1224889); also: nearly all actives have a fitted effect of over 50% in size; also: potency is read from the fitted curve at half-maximal effect
In short: as §3

[8] = A CellTox Green Cytotoxicity Assay to monitor cytotoxicity in HepG2 cells - 8 hour (AID 1224890); also: nearly all actives have a fitted effect of over 45% in size; also: potency is read from the fitted curve at half-maximal effect
In short: as §1

[9] = qHTS assay to identify small molecule antagonists of the estrogen receptor alpha (ER-alpha) signaling pathway using the BG1 cell line in the presence of 0.1 nM 17-beta-estradiol - cell viability counter screen (AID 1259241); also: nearly all actives have a fitted effect of over 40% in size
In short: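 Measures cytotoxicity alongside the ER-alpha antagonist readout: VM7Luc4E2 cells, charcoal-stripped serum, 0.1 nM 17beta-estradiol final, 22 hr compound incubation at 37C, CellTiter-Fluor fluorescence.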

[10] = qHTS assay to identify small molecule antagonists of the androgen receptor (AR) signaling pathway using the MDA cell line in the presence of 0.5 nM R1881 - cell viability counter screen (AID 1259242); also: nearly all actives have a fitted effect of over 45% in size
In short: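 qHTS format. MDA-kb2 (MMTV-luc, AR/GR responsive) + cpd + 0.5 nM R1881 final, 16 hr 37C/0% CO2 → CellTiter-Fluor 30 min → fluorescence intensity.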

[11] = target: Estrogen receptor (Homo sapiens) (UniProt P03372); experiment: qHTS assay to identify small molecule antagonists of the estrogen receptor alpha (ER-alpha) signaling pathway using the BG1 cell line in the presence of 0.1 nM 17-beta-estradiol (AID 1259244); also: nearly all actives have a fitted effect of over 50% in size; also: potency is read from the fitted curve at half-maximal effect
Estrogen receptor (Homo sapiens), sequence (P03372 whole entry, looked up): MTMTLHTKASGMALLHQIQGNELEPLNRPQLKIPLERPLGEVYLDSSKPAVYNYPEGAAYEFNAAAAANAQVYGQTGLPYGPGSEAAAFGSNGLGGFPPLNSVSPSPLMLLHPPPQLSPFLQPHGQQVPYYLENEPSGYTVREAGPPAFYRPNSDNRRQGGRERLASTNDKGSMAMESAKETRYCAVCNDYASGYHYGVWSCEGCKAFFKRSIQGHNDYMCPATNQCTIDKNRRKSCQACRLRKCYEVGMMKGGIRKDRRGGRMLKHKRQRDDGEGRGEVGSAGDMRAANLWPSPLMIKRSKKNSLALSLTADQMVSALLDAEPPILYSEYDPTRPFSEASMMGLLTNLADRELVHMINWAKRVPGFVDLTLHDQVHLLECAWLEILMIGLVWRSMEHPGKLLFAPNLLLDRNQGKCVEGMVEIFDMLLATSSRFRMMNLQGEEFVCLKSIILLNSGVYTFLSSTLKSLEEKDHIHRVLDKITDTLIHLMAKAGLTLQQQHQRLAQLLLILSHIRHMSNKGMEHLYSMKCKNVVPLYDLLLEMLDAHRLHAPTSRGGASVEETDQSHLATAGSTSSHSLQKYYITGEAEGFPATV
In short: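 Reporter is a stably transfected luciferase under four estrogen responsive elements in VM7Luc4E2 cells expressing native full-length ER-alpha; inhibition of 0.1 nM (final) 17beta-estradiol-driven signal over 22 h is read by luminescence.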

[12] = qHTS assay to identify small molecule HDAC inhibitors (AID 1259364);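 also: wild-type HCT-116 cells with endogenous class I/II HDAC activity; top concentration of the series differs between compounds; nearly all actives have a fitted effect of over 45% in size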
In short: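 Quantitative high-throughput format: overnight-seeded HCT-116 cells got compounds for 2 hr at 37C; HDAC-Glo I/II reagent added, 30 min RT, luminescence measured.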

[13] = qHTS assay to identify small molecule HDAC inhibitors - cell viability counter screen (AID 1259365)
In short: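 Following a 2hr exposure of overnight-plated wild-type HCT-116 cells to DMSO-delivered compounds, CellTiter-Glo was added and luminescence recorded after 30min at room temperature.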

[14] = qHTS assay to identify small molecule agonists of the sonic hedgehog signaling (Shh) pathway - cell viability counter screen (AID 1259366); also: nearly all actives have a fitted effect of over 50% in size
In short: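 After a 4hr attachment at 37C, NIH/3T3 cells bearing an integrated Gli1-driven luciferase reporter were dosed with compounds. Treatment lasted 24hr, with the final hour including CellTiter-Fluor for a fluorescence viability measurement.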

[15] = qHTS assay to identify small molecule antagonists of the sonic hedgehog signaling (Shh) pathway - cell viability counter screen (AID 1259367); also: nearly all actives have a fitted effect of over 55% in size; also: potency is read from the fitted curve at half-maximal effect
In short: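 Fluorescence read-out (CellTiter-Fluor, 1 hr at 37C) taken after 23 hr compound treatment of 3T3 Gli1-Luc cells stimulated with conditioned medium. Cells were seeded at 2,000 per well and pre-incubated 4 hr.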

[16] = qHTS assay to identify small molecule agonists of the sonic hedgehog signaling (Shh) pathway (AID 1259368; calls by dose curve;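 also: NIH/3T3-derived 3T3Gli1-Luc cells carrying a stable Gli1-driven firefly luciferase reporter; series mostly up to about 92 µM; nearly all actives have a fitted effect of over 15% in size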)
In short: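 Quantitative high-throughput format using a Gli1-driven firefly luciferase reporter line derived from NIH/3T3 cells. After a 24 hr compound treatment at 37 C and 5% CO2, luminescence reported Gli1 response element activity.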

[17] = qHTS assay to identify small molecule antagonists of the sonic hedgehog signaling (Shh) pathway (AID 1259369; calls by dose curve; also: nearly all actives have a fitted effect of over 45% in size; also: potency is read from the fitted curve at half-maximal effect)
In short: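 Stable Gli1-Luc reporter NIH/3T3 clone; quantitative HTS in stimulated mode with conditioned medium. Luminescence measured after 24hr compound treatment at 37 C.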

[18] = qHTS RealTime-Glo MT Cell Viability Assay in HEK293 cells - 8 hour (AID 1224887)
In short: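 600 HEK293 cells per well, dispensed already mixed with RealTime-Glo MT reagents. Compound dosing came 5 h later. The same wells were read for luminescence at 0, 8, 16, 24, 32 and 40 h of exposure at 37 C.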

[19] = qHTS assay to identify small molecule phospholipidosis (PLD) inducers (AID 1259344; active = well fitted curve in the direction sought with a large enough effect; an effect the other way counts as inactive or inconclusive)
In short: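 Read-out is LipidTOX Red fluorescence (ex 595/em 615) imaged in HepG2 cells after 24 h compound exposure at 37 C, with Hoechst nuclear counterstain (ex 352/em 461) allowing per-cell normalisation.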

SMILES | Potency [1] | Potency [2] | Potency [3] | Potency [4] | Potency [5] | Potency [6] | Potency [7] | Potency [8] | Potency [9] | Potency [10] | Potency [11] | Potency [12] | Potency [13] | Potency [14] | Potency [15] | Potency [16] | Potency [17] | Potency [18] | outcome [19]
O=NN1CCOCC1 | inactive | inactive | inactive | inactive | inactive and 2.45 µM (active) | inactive | inactive | inactive | inactive | inactive | inactive | inactive | inactive | inactive | inactive | inactive | inactive |  | 
N#CC(c1ccccc1)c1ccccc1 | inactive | inactive | inactive | inactive | inactive | inactive | inactive | inactive | inactive | inactive |  | inactive | inactive | inactive | inactive | inactive | inactive |  | 
ClC(Cl)=C(Cl)C(Cl)=C(Cl)Cl | inactive | inactive | inactive | inactive | inactive | inactive | inactive | inactive | inactive | inactive | inactive | inactive | inactive | inactive | inactive | inactive | inactive |  | 
Clc1ccc(C(Cl)(Cl)Cl)cc1 | inactive | inactive | inactive | inactive | inactive | inactive | inactive | inactive | inactive | inactive | inactive | inactive | inactive | inactive | inactive | inactive | inactive |  | 
Cc1cc(Cl)ccc1N=CN(C)C | inactive | inactive | inactive | inactive | inactive | inactive | inactive | inactive | inactive | inactive |  | inactive | inactive | inactive | inactive | inactive | inactive |  | 
O=C(O)CF | inactive | inactive and 19.5 µM (active) | inactive | inactive | inactive | inactive | inactive | inactive | inactive | inactive | inactive | inactive | inactive | inactive | inactive | inactive | inactive |  | 
O=[N+]([O-])c1ccc(Nc2ccccc2)cc1 | inactive | inactive | inactive | inactive | 44 µM (active) and 21.9 µM (active) | inactive | inactive | inactive |  | inactive |  | inactive | inactive |  | 48.9 µM (active) | inactive | 17.2 µM (active) |  | 
c1ccc(C2CO2)cc1 (stereo not given) | inactive | inactive |  | inactive | inactive | inactive | inactive | inactive | inactive | inactive |  | inactive | inactive | inactive | inactive | inactive | inactive | inactive | 
Clc1cccc(Cl)c1 | inactive | inactive | inactive | inactive | inactive | inactive | inactive | inactive | inactive | inactive |  | inactive | inactive | inactive | inactive | inactive | inactive |  | 
C[C@]12CCC(=O)C=C1CC[C@@H]1[C@@H]2CC[C@@]2(C)[C@H]1CC[C@]2(C)O | 19.7 µM (active) and inactive | 22.1 µM (active) | 44 µM (active) and inactive | inactive | 19.7 µM (active) |  | 14.3 µM (active) and 9.52 µM (active) | 22.1 µM (active) and inactive | inactive | inactive | 30.9 µM (active) and inactive | inactive | inactive | inactive | inactive | inactive | 6.16 µM (active) |  | inactive
CC(C)CON=O | inactive | inactive | inactive | inactive | inactive | inactive | inactive | inactive | inactive | inactive | inactive | inactive | inactive | inactive | inactive | inactive | inactive |  | 
CCCCCCCCCC(CC)c1ccc(S(=O)(=O)O)cc1 (stereo not given) | inactive | 54.9 µM (active) and 21.3 µM (active) and 38.9 µM (active) |  | inactive | 44.1 µM (active) and inactive |  | inactive | inactive and 34.7 µM (active) | inactive | inactive |  | inactive | inactive | inactive | inactive | inactive | inactive |  | inactive
